# Results from PubChem BioAssay (NCATS).
# Inconclusive results are not listed. Unmarked numbers belong to inactive results. Active and inactive are the calls of the source. Calls follow the shape of the dose curve; as a rule, active = well fitted activation curve with a large enough effect; inconclusive = small, poorly fitted or top-dose-only effect; inactive = no such curve, though single readings can be large or run the other way.
# Molecular target: Cellular tumor antigen p53 (Homo sapiens) (UniProt P04637)
# Assay: Primary qHTS for small molecule compounds that upregulate eGFP-tagged delta133p53alpha (in N-terminal) cells. (AID 2060322); also: nearly all actives have a fitted effect of over 75% in size;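 as to activation: cells pre-induced with doxycycline then dosed without doxycycline; series mostly up to about 56 µM; 0% = DMSO vehicle and 100% = reference activator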
# Settings: NCI-H358 eGFP-delta133p53alpha fluorescence, 24 h; activation: stronger effect = higher value
# In short: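 NCI-H358 cells pre-induced 24 h with 10 ng/ml doxycycline for eGFP-delta133p53alpha, plated dox-free and exposed 24 h at 37C to titrated compounds. Fixed, Hoechst-stained; gated GFP peak intensity by laser scanning cytometry, normalized to DMSO (0%) and 57.5 uM 5-azacytidine (100%).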
# Potency is read from the fitted curve at half-maximal effect.
# Chain of Cellular tumor antigen p53 (Homo sapiens) (P04637 whole entry, looked up): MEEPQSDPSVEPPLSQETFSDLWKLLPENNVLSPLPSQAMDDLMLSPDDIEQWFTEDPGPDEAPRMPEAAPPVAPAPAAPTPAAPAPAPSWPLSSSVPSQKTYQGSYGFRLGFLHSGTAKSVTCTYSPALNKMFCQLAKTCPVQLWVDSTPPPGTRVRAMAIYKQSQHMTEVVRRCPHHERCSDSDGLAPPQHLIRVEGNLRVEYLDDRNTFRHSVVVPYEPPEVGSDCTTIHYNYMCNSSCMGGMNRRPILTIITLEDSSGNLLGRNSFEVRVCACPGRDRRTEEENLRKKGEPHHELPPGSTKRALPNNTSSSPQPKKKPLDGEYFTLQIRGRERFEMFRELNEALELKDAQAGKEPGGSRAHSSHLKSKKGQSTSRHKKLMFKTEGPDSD
SMILES,activation [%],Potency
CN(C)C(=O)Nc1ccc(Cl)c(Cl)c1,13.4,
NC(=Nc1ccccc1)Nc1ccccc1,7.53,
NC(=S)N/N=C/c1cccnc1,0.565,
CC(C)n1c(/C=C/[C@@H](O)C[C@@H](O)CC(=O)O)c(-c2ccc(F)cc2)c2ccccc21,-1.69,
CC(=O)Oc1ccc(C(=C2CCCCC2)c2ccc(OC(C)=O)cc2)cc1,9.6,
COc1cc(Cl)cn2c(-c3cccc(NC4CNC4)n3)cnc12,-0.246,
CC1=C(C(=O)O)N2C(=O)[C@@H](NC(=O)[C@H](N)c3ccccc3)[C@H]2SC1,-27.6,
C=CCNc1nc(NCC=C)nc(N2CCN(C(c3ccc(F)cc3)c3ccc(F)cc3)CC2)n1,-14.2,
c1ccc(OCc2ccc(CCCN3CCOCC3)cc2)cc1,-7.53,
CC(Oc1c(Cl)cccc1Cl)C1=NCCN1 (stereo not given),3.35,
Cc1ccc2c(Cl)cc(Cl)c(O)c2n1,7.34,
C=CC[N+]1([C@H]2C[C@H]3[C@@H]4CC[C@H]5C[C@H](O)[C@@H](N6CCOCC6)C[C@]5(C)[C@@H]4CC[C@]3(C)[C@H]2OC(C)=O)CCCC1,4.45,
CC(C)Nc1cccnc1N1CCN(C(=O)c2cc3cc(NS(C)(=O)=O)ccc3[nH]2)CC1,-10.7,
Cn1cc(C=C2C(=O)Nc3cccnc32)c2ccccc21,,24.3 µM (active)
COc1cc(C(=O)N2CCCCCCC2)cc(OC)c1OC,-6.21,
CCCCCCCC/C=C/C(=O)O,-2.82,
C=CCn1c(=O)n([C@@H]2O[C@H](CO)[C@@H](O)[C@H]2O)c2nc(N)[nH]c(=O)c21,-0.565,
CCc1cnn2c(NCc3ccc[n+]([O-])c3)cc(N3CCCC[C@@H]3CCO)nc12,,0.0685 µM (active)
CO[C@H]1O[C@@H]2O[C@@]3(C)CC[C@@H]4[C@@H](C)CC[C@@H]([C@H]1C)[C@@]24OO3,20,
O=C(C=Cc1cccc(S(=O)(=O)Nc2ccccc2)c1)NO,49,

SMILES,activation [%],Potency
CS(=O)(=O)c1ccc(-c2cn3ccccc3n2)cc1,-26.8,
CCCCCN=C(N)NN=Cc1c[nH]c2ccc(OC)cc12,31,
COc1cc2nc(N3CCCCC3)nc(NC3CCN(C)CC3)c2cc1OC,,38.5 µM (active)
CN1CCN(C2=Nc3cc(F)ccc3Cc3ccccc32)CC1,-11.9,
O=C(O)[C@@H]1[C@H]2C[C@H]3c4[nH]c5ccccc5c4CCN3C[C@@H]2CC[C@@H]1O,,3.09 µM (active)
CC(C)c1onc(-c2c(Cl)cccc2Cl)c1COc1ccc(C=Cc2cccc(C(=O)O)c2)c(Cl)c1,-0.915,
O=C1CC2(CCCC2)CC(=O)N1CCNCC1COc2ccccc2O1 (stereo not given),-5.86,
CN[C@@H]1[C@H](O)[C@H](NC)[C@H]2O[C@@]3(O)C(=O)C[C@@H](C)O[C@H]3O[C@@H]2[C@H]1O,27.7,
CCCC(=O)OCOC(=O)C1=C(C)NC(C)=C(C(=O)OC)C1c1cccc(Cl)c1Cl (stereo not given),-26.6,
CC1(COc2ccc(CC3SC(=O)NC3=O)cc2)CCCCC1 (stereo not given),-3.95,
Cc1ccc(C(=O)C(=O)O)cc1C,-13,
CCN(CC)CC(=O)OCC(=O)[C@@]1(O)CC[C@H]2[C@@H]3CCC4=CC(=O)CC[C@]4(C)[C@H]3[C@@H](O)C[C@@]21C,-4.18,
CC1(C)O[C@@H]2C[C@H]3[C@@H]4CCC5=CC(=O)CC[C@]5(C)[C@@]4(F)[C@@H](O)C[C@]3(C)[C@]2(C(=O)CCl)O1,-1.67,
Cc1c(C)c2c(c(C)c1OC(=O)CCC(=O)OCCO)CC[C@@](C)(CCC[C@H](C)CCC[C@H](C)CCCC(C)C)O2,-20.9,
OC[C@]1(O)OC[C@@H](O)[C@H](O)[C@@H]1O,-16.7,
C[C@H](NC(=O)C(C#N)=Cc1cccc(Br)n1)c1ccccc1,11.9,
Cc1cc(O)c2ccccc2c1O,,34.7 µM (active)
CC(C)CN(C[C@@H](O)[C@H](Cc1ccccc1)NC(=O)O[C@H]1CO[C@H]2OCC[C@H]21)S(=O)(=O)c1ccc(N)cc1,22.9,
O=C(COCCOCCOCC(=O)Nc1c(I)cc(I)c(C(=O)O)c1I)Nc1c(I)cc(I)c(C(=O)O)c1I,10,
O=C(c1cccc(Br)c1)N1CCC(N2CCCC2)CC1,-15.6,
